# Results taken from PubChem BioAssay.
# Active and inactive are the calls of the source.
# Assays:
# [1] = anti-His antibody binders, primary screen, artefact control for SMM control protein annotation, biochemical, small-molecule microarray, 635 nm fluorescence (AID 1128); conditions: anti-His Alexa647 antibody binding, higher = more signal;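 note: score merges feature fluorescence with signal-to-noise for each printed compound spot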
# [2] = test system: Human papillomavirus type 1a E7 protein (residues 1-88); assay: HPV1a E7 small-molecule binders, primary screen, biochemical, small-molecule microarray, residues 1-88, 635 nm (AID 1129); conditions: small-molecule microarray binding, fluorescence 635 nm; higher = more signal
# [3] = target: Focal adhesion kinase 1 (Homo sapiens) (UniProt Q05397); assay: small-molecule microarray binders of FAK, primary screen, biochemical, 635/667 nm fluorescence, BSA, DTT (AID 1130); conditions: PTK2 binding, 635 nm fluorescence, higher = more signal;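 note: composite of spot emission at 667 nm and signal to noise over triplicate slides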
# Focal adhesion kinase 1 (Homo sapiens), sequence (Q05397 whole entry, looked up): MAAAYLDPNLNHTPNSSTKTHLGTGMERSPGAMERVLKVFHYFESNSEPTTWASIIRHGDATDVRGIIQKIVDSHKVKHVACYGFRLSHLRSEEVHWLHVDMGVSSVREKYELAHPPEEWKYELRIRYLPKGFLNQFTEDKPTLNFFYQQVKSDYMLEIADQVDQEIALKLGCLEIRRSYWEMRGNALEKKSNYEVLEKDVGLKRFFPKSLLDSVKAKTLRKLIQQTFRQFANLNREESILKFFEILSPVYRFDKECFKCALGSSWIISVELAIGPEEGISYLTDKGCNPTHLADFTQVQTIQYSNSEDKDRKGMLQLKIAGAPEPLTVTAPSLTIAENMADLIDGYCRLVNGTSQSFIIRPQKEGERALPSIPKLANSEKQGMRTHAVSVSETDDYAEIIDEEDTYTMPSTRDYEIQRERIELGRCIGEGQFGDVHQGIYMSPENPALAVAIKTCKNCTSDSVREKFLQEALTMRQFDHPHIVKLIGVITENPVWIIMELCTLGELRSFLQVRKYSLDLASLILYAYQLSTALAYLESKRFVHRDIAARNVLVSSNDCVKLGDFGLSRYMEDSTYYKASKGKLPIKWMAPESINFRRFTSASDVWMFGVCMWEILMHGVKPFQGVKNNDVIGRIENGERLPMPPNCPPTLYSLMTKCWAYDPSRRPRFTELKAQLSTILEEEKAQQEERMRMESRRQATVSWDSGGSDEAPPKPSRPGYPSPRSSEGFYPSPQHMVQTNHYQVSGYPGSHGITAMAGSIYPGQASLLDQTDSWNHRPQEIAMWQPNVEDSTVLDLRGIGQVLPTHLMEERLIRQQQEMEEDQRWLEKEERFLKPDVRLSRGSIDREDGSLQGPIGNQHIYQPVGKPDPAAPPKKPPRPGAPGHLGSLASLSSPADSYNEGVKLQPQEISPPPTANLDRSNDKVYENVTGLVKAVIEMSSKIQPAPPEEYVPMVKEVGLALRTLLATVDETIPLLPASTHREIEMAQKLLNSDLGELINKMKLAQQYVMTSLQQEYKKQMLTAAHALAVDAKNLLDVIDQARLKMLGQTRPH
# [4] = test system: Fibrinogen (Alexa647-labelled); assay: fibrinogen binders on compound microarrays, profiling panel, artefact control for SMM control-protein annotation, biochemical, small-molecule microarray, 635/667 nm fluorescence (AID 1131); conditions: fibrinogen-A647 binding fluorescence, higher = more signal;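 note: z-score merges 667 nm fluorescence with per-spot signal-to-noise over triplicate slides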
# [5] = target: Follistatin (Homo sapiens) (UniProt P19883); assay: follistatin binders on small-molecule microarrays, primary screen, biochemical, small-molecule microarray, 635/667 nm fluorescence (AID 1132); conditions: FST binding, 635 nm fluorescence, higher = more signal
# Follistatin (Homo sapiens), sequence (P19883 whole entry, looked up): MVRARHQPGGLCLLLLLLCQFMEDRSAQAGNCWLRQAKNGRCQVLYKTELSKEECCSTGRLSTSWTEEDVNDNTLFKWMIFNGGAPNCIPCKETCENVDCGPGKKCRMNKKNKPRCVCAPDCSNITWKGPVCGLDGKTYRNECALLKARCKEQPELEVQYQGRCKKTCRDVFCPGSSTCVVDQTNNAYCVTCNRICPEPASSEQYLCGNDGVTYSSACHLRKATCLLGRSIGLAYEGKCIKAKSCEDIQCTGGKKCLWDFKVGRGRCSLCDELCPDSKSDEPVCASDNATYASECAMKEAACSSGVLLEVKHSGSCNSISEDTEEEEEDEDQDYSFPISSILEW
# [6] = target: Fibroblast growth factor 2 (Homo sapiens) (UniProt P09038); assay: FGF2 binders on small-molecule microarrays, primary screen, biochemical, small-molecule microarray, 635/667 nm fluorescence (AID 1133); conditions: small-molecule microarray binding, FGF2, fluorescence 635/667; higher = more signal
# Fibroblast growth factor 2 (Homo sapiens), sequence (P09038 whole entry, looked up): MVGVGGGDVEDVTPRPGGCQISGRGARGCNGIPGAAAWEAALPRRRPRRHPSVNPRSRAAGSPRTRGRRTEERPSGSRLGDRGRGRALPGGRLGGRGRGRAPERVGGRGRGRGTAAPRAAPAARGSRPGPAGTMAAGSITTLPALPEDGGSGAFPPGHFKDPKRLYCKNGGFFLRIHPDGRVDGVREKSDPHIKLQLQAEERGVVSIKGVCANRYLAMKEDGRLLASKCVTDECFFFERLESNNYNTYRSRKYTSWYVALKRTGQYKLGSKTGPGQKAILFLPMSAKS
# [7] = mitochondrial membrane potential change in A549 cells, profiling panel, cell-based, JC-1 fluorescence, basal, 24 h, 100 nL (AID 1138); conditions: higher = more signal;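 note: A549 lung adenocarcinoma cells under basal conditions with no added stimulus; test concentration not given here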
# Lefty1 = Lefty1 binders on small-molecule microarrays, primary screen, biochemical, small-molecule microarray, 635/667 nm fluorescence (AID 1139); conditions: small-molecule microarray binding, fluorescence 635/667; higher = more signal
# [8] = test system: wheat germ agglutinin (Triticum aestivum), Alexa647-labelled; assay: wheat germ agglutinin binders on compound microarrays, profiling panel, artefact control for SMM control-protein annotation, biochemical, small-molecule microarray, 635/667 nm fluorescence (AID 1140); conditions: WGA-A647 binding, 635 nm fluorescence, higher = more signal;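 note: score merges 667 nm feature emission with signal to noise over triplicate slides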
# [9] = target: Luciferin 4-monooxygenase (Photinus pyralis) (UniProt P08659); assay: firefly luciferase enzyme inhibitors, primary screen, biochemical, luminescence, purified enzyme, 2006 set (AID 1141); conditions: SteadyGlo luminescence, 30 min, higher = more signal, called active from +8 up or from −8 down;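 note: cell-free assay with purified firefly luciferase at 100 ng per well in PBS; test concentration not given here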
# Luciferin 4-monooxygenase (Photinus pyralis), sequence (P08659 whole entry, looked up): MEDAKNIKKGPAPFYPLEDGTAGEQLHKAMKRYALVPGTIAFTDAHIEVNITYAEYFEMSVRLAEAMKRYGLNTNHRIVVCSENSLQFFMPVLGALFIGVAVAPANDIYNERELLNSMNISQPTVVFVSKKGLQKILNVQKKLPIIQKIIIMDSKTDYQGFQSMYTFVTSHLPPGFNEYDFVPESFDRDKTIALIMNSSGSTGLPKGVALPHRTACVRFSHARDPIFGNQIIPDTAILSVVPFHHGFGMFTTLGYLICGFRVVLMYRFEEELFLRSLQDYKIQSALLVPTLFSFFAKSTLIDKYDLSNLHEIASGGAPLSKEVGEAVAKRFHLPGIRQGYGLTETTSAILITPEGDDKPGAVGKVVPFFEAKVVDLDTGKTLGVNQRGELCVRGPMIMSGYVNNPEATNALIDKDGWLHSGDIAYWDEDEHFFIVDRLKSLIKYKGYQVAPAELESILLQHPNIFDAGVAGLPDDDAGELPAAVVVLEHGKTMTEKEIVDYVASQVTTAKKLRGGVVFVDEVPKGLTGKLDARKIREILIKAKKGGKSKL
SMILES,composite z-score [1],composite z-score [2],composite z-score [3],composite z-score [4],composite z-score [5],composite z-score [6],z-score [7],composite z-score (Lefty1),composite z-score [8],z-score [9]
COC(=O)[C@@]1(Cc2ccc(F)cc2)[C@H]2c3cc(C(=O)N4CCCC4)n(Cc4ccc(C)o4)c3C[C@H]2CN1C(=O)c1ccccc1,1.69,1.07,1.05,0.952,0.4,-0.708,0.821,0.181,0.794,-13.4 (active)
Cc1ccc(S[C@]2(C(=O)NC3CC3)CC(=O)N(C3Cc4ccccc4C3)[C@@H]2c2ccc(CO)cc2)cc1,-0.172,0.445,0.0342,-0.424,-0.584,-0.3,2.42,-1.35,-0.0705,-1.28 (inactive)
CCCC[C@@H]1C[C@H]1[C@@H](NC(=O)c1ccco1)c1ccc(Cl)cc1,1.26,1.2,0.998,0.939,0.0863,-0.488,1.88,-0.406,1.21,1.17 (inactive)
O=C1OCC=C[C@H]2OC34C=CCN(c5ccc6ccccc6c5)C(=O)[C@H]3N(CCCCCCO)C(=O)[C@@H]4[C@@H]12 (stereo not given in full),2.67,-0.593,0.806,-0.9,-1.18,-0.595,1.16,-0.732,-0.434,-0.875 (inactive)
CC(=O)NCCCC[C@@H]1NC(=O)[C@@H]2C[C@H](C(=O)NCCCCCCNC(=O)CS)[C@H](c3cccc(OCCO)c3)N2C1=O,1.23,1.1,0.314,-0.917,1.24,1.59,0.488,0.574,0.379,-0.242 (inactive)
CN1C(=O)C2C=CC(C(O)c3cccs3)N(Nc3ccccc3)C2C1=O (stereo not given),0.803,1.16,0.251,0.024,0.492,-0.294,0.0177,0.249,0.508,-0.0014 (inactive)
C=C(C)C1C(=C)CN([C@H](CO)c2ccccc2)C1=O (stereo not given in full),0.0639,-0.534,-0.521,-0.0803,0.189,-0.158,-0.647,0.587,-0.187,1.01 (inactive)
O=C1OCCC/C=C\[C@H]2OC34C=CCN(c5ccc6ccccc6c5)C(=O)[C@H]3N(CCCCCCO)C(=O)[C@@H]4C12 (stereo not given in full),1.79,0.124,-0.29,-1.74,-0.179,-0.943,1.74,-0.159,-0.0279,-1.47 (inactive)
COc1ccc(C(=O)Nc2ccc(CN3C(=O)[C@@]4(O[C@@H](CCn5cc([C@H](O)c6ccccc6)nn5)[C@H]([Si](C)(C)c5ccc(OC)cc5)[C@H]4C)c4ccccc43)cc2)cc1,0.848,-0.024,-0.103,0.579,0.836,-0.019,1.83,0.526,0.376,-0.753 (inactive)
CN1C(=O)C2C=CC(C(O)C3=C[C@H]4C[C@@H](C3)C4(C)C)N(Nc3ccccc3)C2C1=O (stereo not given in full),0.274,1.19,0.608,0.816,1.18,0.0364,-0.838,0.446,0.782,-0.179 (inactive)
CN1C(=O)C2C=CC(C(O)c3ccc(-c4ccccc4)s3)N(N(c3ccccc3)c3ccccc3)C2C1=O (stereo not given),0.0993,0.628,0.162,0.528,1.14,-0.314,0.767,-0.119,1.08,-0.377 (inactive)
CC(C)N1C(=O)[C@@]2(Cc3ccccc31)c1ccccc1C(=O)N(C1CCCCC1)[C@H]2c1ccc(CO)cc1,-0.192,0.37,-0.0723,0.193,1.33,0.254,-0.958,0.958,-0.01,1.11 (inactive)
COc1ccc([C@H]2C[C@H]3C(Br)=C[C@@H]2C(=O)[C@]32CO2)cc1,0.613,-0.751,0.298,-0.325,0.6,0.194,0.271,0.0745,-0.138,-0.388 (inactive)
COc1ccc([Si](C)(C)[C@H]2[C@H](CC(=O)N3CCC[C@H]3CO)O[C@@]3(C(=O)N(Cc4cccc(N5C(=O)c6cccc7cccc5c67)c4)c4ccccc43)[C@@H]2C)cc1,0.874,0.614,0.209,0.94,1.17,0.7,1.57,1.52,0.571,-0.75 (inactive)
O=C1O[C@H](c2ccccc2)[C@H](c2ccccc2)N2[C@H]1[C@@H](C(=O)NC[C@H](O)c1ccccc1)[C@]1(C(=O)Nc3ccccc31)[C@H]2c1ccc(OCCO)cc1,1.77,1.2,1.06,0.743,0.992,0.655,-0.253,0.0702,0.864,-0.609 (inactive)
O=C(NCc1ccccc1)[C@@]1(CCS(=O)(=O)c2ccccc2)N=C(c2ccc(OCCCO)cc2)O[C@H]1c1ccccc1,1.52,1.26,0.54,0.994,1.21,-0.0657,-0.346,0.116,1.1,0.548 (inactive)
CCN(CC)c1ccc(N2CC=CC34O[C@@H]5/C=C\CCCOC(=O)C5[C@H]3C(=O)N(CCO)[C@@H]4C2=O)cc1 (stereo not given in full),0.449,-0.57,-0.724,-0.837,-0.654,-1.03,-0.73,-0.2,-0.875,-0.312 (inactive)
O=C1c2ccccc2[C@@]2(Cc3ccccc3N(CCN3CCOCC3)C2=O)[C@H](c2ccc(CO)cc2)N1Cc1ccccc1,-0.784,-0.689,0.352,-0.523,0.0312,-0.253,0.202,-0.0729,-0.304,1.01 (inactive)
O=C1NC(=O)C2C1C=CC(C(O)c1ccccc1)N2Nc1ccc(Cl)cc1Cl (stereo not given),1.62,1.16,0.433,0.985,1.28,0.394,-0.0329,1.4,0.763,-1.44 (inactive)
COC(=O)[C@@]1(Cc2ccc(F)cc2)[C@@H]2[C@@H](CC(=O)[C@H]2CC(=O)C(=O)N(C)C)CN1C(=O)c1ccccc1,1.49,1.24,0.138,1.01,0.959,-0.213,0.432,-0.198,1.22,1.28 (inactive)
CS(=O)(=O)CCOC(=O)C1=CC(CCCO)=CC(c2ccc(CN3CCCC3)cc2)N(Cc2cc3c(cc2Br)OCO3)C=C1C(=O)OCCS(C)(=O)=O (stereo not given),2.28,0.712,0.0113,0.971,0.694,0.382,3.39,0.666,0.914,-1.78 (inactive)
CN(C)C(=O)[C@@]1(Cc2ccccc2CN=[N+]=[N-])N=C(c2ccc(OCCCO)cc2)O[C@H]1c1ccccc1,2.77,1.18,0.995,0.941,0.761,1.34,0.0462,-0.169,0.751,0.27 (inactive)
O=C1NC(=O)C2C1C=CC(C(O)C(c1ccccc1)c1ccccc1)N2Nc1ccc(Cl)cc1Cl (stereo not given),-0.138,1.15,0.682,0.852,0.896,-0.301,-0.815,-0.0329,0.587,0.231 (inactive)
O=C1O[C@H](c2ccccc2)[C@H](c2ccccc2)N2[C@H]1[C@@H](C(=O)O)[C@]1(C(=O)Nc3ccc(C#CC4=CCCCC4)cc31)[C@H]2c1ccccc1OCCO,1.76,1.23,0.827,0.922,1.26,1.08,-2.56,1.63,1.18,-6.51 (inactive)
O=C1NCC(=O)N2[C@@H]1C[C@@H](C(=O)O)[C@H]2c1cccc(OCCO)c1,1.85,1.34,4.87,0.654,1.52,1.5,0.221,1.84,1.45,-0.707 (inactive)
O=C(O)[C@@]1(CCS(=O)(=O)c2ccccc2)COC(c2ccc(OCCCO)cc2)=N1,-0.777,-0.0191,-0.283,-1.2,0.0153,-0.23,-0.487,-1.34,-0.0996,0.299 (inactive)
C=CCNC(=O)[C@H]1[C@@H]2C(=O)O[C@@H](c3ccccc3)[C@@H](c3ccccc3)N2[C@@H](c2ccccc2OCCO)[C@]12C(=O)Nc1ccc(C#CC3=CCCCC3)cc12,0.971,1.17,0.26,0.783,1.16,1.21,-0.856,0.681,0.394,-1.19 (inactive)
COc1ccc(C(=O)Nc2cccc(CN3C(=O)[C@]4(O[C@H](CCO)[C@@H]([Si](C)(C)c5ccc(OC)cc5)[C@@H]4C)c4ccccc43)c2)cc1,0.869,1.17,0.354,0.579,1.24,0.699,-1.52,1.35,0.32,0.681 (inactive)
